# Source: PubChem BioAssay AID624330 (Southern Research Specialized Biocontainment Screening …, 2012)
# Among all 340,000 compounds or so, about 2,100 (0.62%) were called active. A selection follows. Results with a measured potency or affinity are listed apart. Values without a mark were called inactive.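 The calls were made as follows: active = first-screen hits whose inhibition reached a set limit at any dose in the follow-up dose series; inconclusive = inhibition above the set first-screen limit but never retested; inactive = the rest.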
# Molecular target: Rac GTPase-activating protein 1 (Homo sapiens) (UniProt Q9H0H5)
# Sequence (Q9H0H5 whole entry, looked up): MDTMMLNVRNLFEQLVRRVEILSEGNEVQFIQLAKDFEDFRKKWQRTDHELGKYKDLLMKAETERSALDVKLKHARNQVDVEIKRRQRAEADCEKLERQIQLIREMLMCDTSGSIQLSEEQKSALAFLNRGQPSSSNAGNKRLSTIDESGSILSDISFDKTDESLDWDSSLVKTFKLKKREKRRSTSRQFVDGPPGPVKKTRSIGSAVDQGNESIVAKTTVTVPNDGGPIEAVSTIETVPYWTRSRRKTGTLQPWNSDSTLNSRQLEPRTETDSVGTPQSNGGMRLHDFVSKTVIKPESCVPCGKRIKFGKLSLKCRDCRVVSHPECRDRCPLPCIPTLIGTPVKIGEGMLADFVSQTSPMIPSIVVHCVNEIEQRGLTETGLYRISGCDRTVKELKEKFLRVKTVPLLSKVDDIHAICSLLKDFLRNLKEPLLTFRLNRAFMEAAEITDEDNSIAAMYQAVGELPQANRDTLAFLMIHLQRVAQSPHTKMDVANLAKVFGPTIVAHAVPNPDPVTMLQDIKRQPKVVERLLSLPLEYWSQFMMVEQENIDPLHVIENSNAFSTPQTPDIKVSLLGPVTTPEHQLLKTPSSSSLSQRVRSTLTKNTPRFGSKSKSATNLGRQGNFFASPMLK
# Test: MgcRacGAP GTPase-activating activity inhibitors, confirmation, biochemical, ADP Hunter fluorescence, primary and confirmatory (AID 624330);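 also: fluorescence reports GDP produced by GAP-driven GTP hydrolysis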
# Conditions: MgcRacGAP-stimulated Rac1 GTP hydrolysis, at 30 µM, active compounds read high, GST-tagged Rac1 F28L mutant substrate
row,SMILES,inhibition [%]
1,NC(=O)C1CCCN(S(=O)(=O)c2ccc3ccccc3c2)C1 (stereo unspecified),2.91
2,Cc1onc(-c2ccccc2)c1-c1n[nH]c(=S)n1-c1ccc(C(=O)O)cc1,5.16
3,CC(=O)Nc1ccc(S(=O)(=O)N(C)S(=O)(=O)c2ccc(F)cc2)cc1,10.5
4,CC(=O)c1cc(CN2CCN(Cc3ccc(C)cc3)C(CCO)C2)cs1 (stereo unspecified),11.3
5,CC(CCN1CCN(c2ccccc2)CC1)c1ccccc1 (stereo unspecified),0.31
6,CC(CCN1CCOCC1)c1ccccc1 (stereo unspecified),22.5
7,O=S(=O)(c1ccc2ccccc2c1)N1CCN(CCO)CC1,1.28
8,O=[N+]([O-])c1ccccc1CN1CCN(Cc2ccc3ccccc3c2)CC1,28.3
9,c1ccc2cc(CN3CCOCC3)ccc2c1,1.35
10,CCOC(=O)N1CCN(Cc2ccc3ccccc3c2)CC1,28.6
11,CC1c2[nH]c3ccccc3c2CCN1S(C)(=O)=O (stereo unspecified),1.37
12,Cc1ccc2cc(/C=N/NC(=O)c3ccc(F)cc3)c(Cl)nc2c1,5.25
13,Cc1ccccc1NS(=O)(=O)c1cc(C(=O)Nc2cccc([N+](=O)[O-])c2)ccc1C,8.26
14,O=C(Nc1cccc(-c2cccc(Cl)c2)c1)C1CCN(Cc2ccccn2)CC1,2.6
15,CC(NS(=O)(=O)CCNC(=O)c1ccccc1)c1ccccc1 (stereo unspecified),4.33
16,CC(=O)Nc1ccc(S(=O)(=O)N[C@@H](C)C(=O)OCC(=O)c2ccc(Br)s2)cc1,16.7
17,CCn1nnnc1Oc1ccc(Cl)cc1,1.61
18,Cc1nnc(C)n1/N=C/c1ccc(C(=O)O)cc1,7.46
19,Oc1ccccc1/C=N/n1c2ccccc2c2ccccc21,8.39
20,C(=N/n1c2ccccc2c2ccccc21)/c1ccco1,14.3
21,Cc1cc(C)n(-c2nnc(C)n2/N=C/c2ccco2)n1,2.53
22,Cc1ccc(CN2CCN(/N=C/c3ccc(C(=O)O)cc3)CC2)cc1,8.13
23,S=c1[nH]nc(-c2cccnc2)n1/N=C/C=C/c1ccco1,21.5
24,COc1cccc(/C=N/n2c(SC)nnc2-c2ccccc2)c1O,22.8
25,S=c1[nH]nc(-c2ccccc2)n1/N=C/C=C/c1ccco1,30.9
26,NC(=O)COC(=O)c1cccc(S(=O)(=O)N2CCN(c3ccccc3)CC2)c1,7.91

row,SMILES,inhibition [%]
1,Cc1ccc(OCC(=O)NNC(=O)c2ccc(NC(=O)C3CC3)cc2)c(C)c1,7.97
2,CC(=O)c1cccc(NS(=O)(=O)c2c(C)n[nH]c2C)c1,7.62
3,CC(=O)Nc1ccc2c(c1)N(S(=O)(=O)c1cccs1)CCC2,4.49
4,CC(C)OCCCNC(=O)c1ccc(CS(=O)(=O)Cc2ccccc2F)o1,3.97
5,Cc1nc(N2CCN(c3ccccc3)CC2)nc2c1C(=O)CCC2,5.63
6,CCN1C(=O)/C(=C/c2c(C)nn(C)c2C)SC1=S,0.43
7,O=C(O)c1ccc(Nc2ncnc3ccccc23)cc1,7.58
8,Cc1cccc(NC(=O)CNC(=O)COC(=O)c2ccco2)c1C,-0.7
9,c1ccc(C[C@H]2CN=C(Nc3ccccc3)N2CC2CCCCC2)cc1,3.05
10,Cc1ccccc1-n1nc(C(=O)O)cc1-c1ccccc1,3.4
11,O=C(NCCc1ccccc1)c1ccc(-c2ccccc2Cl)o1,5.22
12,Cc1nnc(C)n1/N=C/C=C/c1ccccc1,1.05
13,Cc1nnc(C)n1/N=C/c1ccccc1,6.18
14,S=c1[nH]nc(-c2cccnc2)n1/N=C/C=C/c1ccccc1,5.39
15,Cc1ccc(/C=N/n2c(-c3ccncc3)n[nH]c2=S)cc1,5.7
16,CC1CCN(C(=O)C2CCN(S(=O)(=O)c3cccs3)CC2)CC1,6.45
17,CCc1cc(C(=O)N2CCCC(C(=O)c3cccc(OC(C)C)c3)C2)n(C)n1 (stereo unspecified),9.3
18,COc1ccc2c(CC(=O)N3CCN(S(=O)(=O)c4ccc(F)cc4)CC3)coc2c1,1.15
19,N#Cc1ccccc1S(=O)(=O)N1CCN(C(=O)Cc2n[nH]c(=O)c3ccccc23)CC1,1.94
20,Cc1ccc2c(CC(=O)N3CCN(S(=O)(=O)c4ccccc4)CC3)coc2c1,5.1
21,N#Cc1ccccc1S(=O)(=O)N1CCN(C(=O)CCc2ccccc2)CC1,6.33
22,CCCn1c(N2CCN(C(=O)/C=C/C(=O)O)CC2)nc2ccccc21,10.8
23,NC(=O)COC(=O)CCSc1ccc(Cl)cc1,5.12
24,COC/C=C/C1=CC2=CC(=O)C(C)(OC(=O)c3cnc4ccccc4n3)C(=O)C2=CN1Cc1ccco1 (stereo unspecified),11
25,COc1nonc1NC(=O)CSc1nc2ccccc2[nH]1,9.74
26,Oc1cccc(Nc2c3ccccc3nc3ccccc23)c1,16.7

row,SMILES,inhibition [%]
1,c1ccc(Nc2cccc(Nc3ccccc3)c2)cc1,19.8
2,OC1(CC#CCN2CCCCC2)c2ccccc2-c2ccccc21,11.1
3,O=C(c1ccco1)N1N=C2CCCCCC2C1(O)C(F)(F)F (stereo unspecified),1.94
4,Cc1ccc(OCCOCCNC(C)(C)C)c([N+](=O)[O-])c1,29.6
5,C=CCNCCCCOc1ccc(C)cc1[N+](=O)[O-],14
6,Cc1ccc(OCCOCCN2CCN(C)CC2)c([N+](=O)[O-])c1,31.9
7,Cc1ccc(OCCN2CCNCC2)c([N+](=O)[O-])c1,21.6
8,Cc1cc(C)n(CCCN2CCC(C(=O)Nc3cccc(-c4cccc(F)c4)c3)CC2)n1,11.5
9,Cc1ccccc1C(=O)NC1CC2CCCC(C1)N2Cc1ccccc1Cl (stereo unspecified),11.5
10,Cc1c(C(=O)NCC(c2ccco2)N(C)C)oc2c(Cl)cccc12 (stereo unspecified),5.84
11,COc1cc2c(cc1OC)C1=C(C#N)CC/C(=N\S(=O)(=O)c3cccc(Cl)c3)N1CC2,4.99
12,CC(C)CNC(=O)CN1C(=O)NC2(CCc3ccccc32)C1=O (stereo unspecified),10.8
13,CN1CCS/C1=C\C=C1/SC(=S)N(CC(=O)O)C1=O,16.9
14,CCN1C(=O)/C(=C/C=C2/CCCN2C)OC1=S,5.72
15,CN1C(=O)/C(=C/C=C2\SCCN2C)OC1=S,8.62
16,CN1C(=O)/C(=C\C=C2/CCCN2C)N(C)C1=S,28.8
17,Cc1ccc(S(=O)(=O)N2CCN(CN3C(=O)CC4(CCCC4)C3=O)CC2)cc1,1.32
18,COc1cc(/C=N/n2c(C3CCCCC3)n[nH]c2=S)cc(Br)c1O,12.6
19,COc1ccc(/C=N/n2nnnc2N)cc1OC,8.91
20,COc1cc(/C=N/n2c(C3CCCCC3)n[nH]c2=S)cc(OC)c1O,15.8
21,CCOc1ccc(/C=N/n2nnnc2N)cc1OCC,9.77
22,COc1cc(/C=N/n2nnnc2N)ccc1OC(C)=O,23.6
23,C=CCOc1ccc(/C=N/n2nnnc2N)cc1OC,12.5
24,O=C(/C=C\c1ccco1)NC(=S)Nc1ccccc1O,15.2
25,COc1cccc(NC(=S)NC(=O)c2cccnc2)c1,13.8
26,CN(C)C1=NCCN1CCCC1CCCC1,4.05

row,SMILES,inhibition [%]
1,CC(C)N(Cc1nccn1C)C(=O)C1CCC(=O)N(CCc2ccccc2)C1 (stereo unspecified),12.2
2,Cc1ccc(/C(N)=N/OC(=O)CCCc2ccccc2)cc1,7.16
3,COc1ccc2c(N)c(C(=O)NN)[nH]c2c1,27.6
4,CCOC(=O)Nc1c(C(=O)OC)[nH]c2cccc(OC)c12,9.48
5,COC(=O)c1cc(S(=O)(=O)NC2CCC(C)CC2)cn1C (stereo unspecified),0.48
6,Cc1ccc(OCCC(=O)OCC(=O)NC(=O)NCc2ccccc2)cc1,3.66
7,CN=c1scc(C)n1/N=C/c1ccc2c(c1)OCO2,18.6
8,CCN=c1scc(C)n1/N=C/c1ccsc1,25.8
9,CN=c1scc(-c2cccs2)n1/N=C/c1ccccc1O,23.1
10,Cc1ccc(CN2CCN(/N=C/c3ccc(O)c(O)c3)CC2)cc1,31.8
11,Cc1nnc(C)n1/N=C/c1ccc(O)cc1,13
12,CN=c1scc(C)n1/N=C/c1ccc(O)c(O)c1O,-36.1
13,Cn1nnnc1SCCNCc1cccnc1,-1.39
14,COC(=O)c1ccc(NC(=O)C(=O)N2CCN(C(=S)Nc3cccc(OC)c3)CC2)cc1,7.83
15,Cc1ccc(C)c(C(=O)C(C)Sc2nc3nn(-c4ccccc4)c(=O)c-3c3n2CCCCC3)c1 (stereo unspecified),-2.59
16,Cc1ccc2nsnc2c1NC(=O)COc1ccccc1F,11.1
17,O=C(/C=C/c1ccco1)NC(=S)Nc1ccccc1,10.7
18,CC(=O)c1ccc(NC(=S)NC(=O)/C=C/c2ccco2)cc1,21.8
19,O=C(/C=C/c1ccco1)NCCc1ccccc1,6.75
20,O=C(O)CCCCCNC(=O)/C=C/c1ccco1,5.1
21,COc1ccccc1OCC(=O)Nc1cc(C(F)(F)F)ccc1-n1cncn1,0.07
22,COc1cccc(C#Cc2c(C=O)n(C)c3ccccc23)c1,8.82
23,Cc1cn(CC(=O)NCc2ccc(N(C)C)cc2)c(=O)[nH]c1=O,11.4
